Results reported in PubChem BioAssay.
Active and inactive are the calls of the source.

Tests used:
[1] = tested on: Plasmodium falciparum Sir2 (PF13_0152, Sir2A); assay: Plasmodium falciparum Sir2A binding compounds – biochemical, small-molecule microarray, 635 nm fluorescence, primary screen (AID 1098); conditions: fluorescence 635 nm, higher = more signal;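 further: score merges spot fluorescence intensity with its signal-to-noise ratio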
[2] = probe aDKK1 binding to arrayed compounds – biochemical, biotinylated probe, 635/667 nm fluorescence, primary screen (AID 1099); conditions: small-molecule microarray, higher = more signal;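 further: score merges 667nm spot fluorescence with signal to noise across triplicate slides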
[3] = probe aCHRDL2 binding to arrayed compounds – biochemical, biotinylated probe, 635/667 nm fluorescence, primary screen (AID 1100); conditions: small-molecule microarray, higher = more signal
[4] = change in splice reporter luminescence, either direction, cell-based, HEK293, spliceosome inhibition project, primary screen (AID 1101); conditions: HEK293 splicing luciferase reporter, 24 h, higher = more signal, called active from +8 up or from −8 down;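 further: HEK293 cells carrying a splicing-competent luciferase reporter gene; test concentration not given here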
[5] = molecular target: Fibroblast growth factor 10 (Homo sapiens) (UniProt O15520); assay: compounds binding fibroblast growth factor 10 – biochemical, small-molecule microarray, 635 nm fluorescence, primary screen (AID 1102); conditions: FGF10 binding, fluorescence 635 nm, higher = more signal
Chain of Fibroblast growth factor 10 (Homo sapiens) (O15520 whole entry, looked up): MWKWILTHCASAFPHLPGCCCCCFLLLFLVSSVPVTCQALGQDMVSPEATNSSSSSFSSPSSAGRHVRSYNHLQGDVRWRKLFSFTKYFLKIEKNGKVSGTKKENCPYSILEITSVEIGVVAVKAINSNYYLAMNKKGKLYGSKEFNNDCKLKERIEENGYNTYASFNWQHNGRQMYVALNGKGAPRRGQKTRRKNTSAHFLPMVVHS

[6] = tested on: glycogen synthase kinase-3 (GSK3A per assay name; protocol says GSK3B); assay: compounds binding glycogen synthase kinase-3 – biochemical, small-molecule microarray, 635 nm fluorescence, GSK3A, primary screen (AID 1103); conditions: fluorescence 635 nm, higher = more signal; further: the record names both GSK3A and GSK3B
[7] = molecular target: Epidermal growth factor receptor (Homo sapiens) (UniProt P00533); assay: compounds binding epidermal growth factor receptor – biochemical, small-molecule microarray, 635 nm fluorescence, primary screen (AID 1104); conditions: EGFR binding, higher = more signal;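 further: score merges 667 nm emission intensity with spot signal to noise over triplicate slides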
Chain of Epidermal growth factor receptor (Homo sapiens) (P00533 whole entry, looked up): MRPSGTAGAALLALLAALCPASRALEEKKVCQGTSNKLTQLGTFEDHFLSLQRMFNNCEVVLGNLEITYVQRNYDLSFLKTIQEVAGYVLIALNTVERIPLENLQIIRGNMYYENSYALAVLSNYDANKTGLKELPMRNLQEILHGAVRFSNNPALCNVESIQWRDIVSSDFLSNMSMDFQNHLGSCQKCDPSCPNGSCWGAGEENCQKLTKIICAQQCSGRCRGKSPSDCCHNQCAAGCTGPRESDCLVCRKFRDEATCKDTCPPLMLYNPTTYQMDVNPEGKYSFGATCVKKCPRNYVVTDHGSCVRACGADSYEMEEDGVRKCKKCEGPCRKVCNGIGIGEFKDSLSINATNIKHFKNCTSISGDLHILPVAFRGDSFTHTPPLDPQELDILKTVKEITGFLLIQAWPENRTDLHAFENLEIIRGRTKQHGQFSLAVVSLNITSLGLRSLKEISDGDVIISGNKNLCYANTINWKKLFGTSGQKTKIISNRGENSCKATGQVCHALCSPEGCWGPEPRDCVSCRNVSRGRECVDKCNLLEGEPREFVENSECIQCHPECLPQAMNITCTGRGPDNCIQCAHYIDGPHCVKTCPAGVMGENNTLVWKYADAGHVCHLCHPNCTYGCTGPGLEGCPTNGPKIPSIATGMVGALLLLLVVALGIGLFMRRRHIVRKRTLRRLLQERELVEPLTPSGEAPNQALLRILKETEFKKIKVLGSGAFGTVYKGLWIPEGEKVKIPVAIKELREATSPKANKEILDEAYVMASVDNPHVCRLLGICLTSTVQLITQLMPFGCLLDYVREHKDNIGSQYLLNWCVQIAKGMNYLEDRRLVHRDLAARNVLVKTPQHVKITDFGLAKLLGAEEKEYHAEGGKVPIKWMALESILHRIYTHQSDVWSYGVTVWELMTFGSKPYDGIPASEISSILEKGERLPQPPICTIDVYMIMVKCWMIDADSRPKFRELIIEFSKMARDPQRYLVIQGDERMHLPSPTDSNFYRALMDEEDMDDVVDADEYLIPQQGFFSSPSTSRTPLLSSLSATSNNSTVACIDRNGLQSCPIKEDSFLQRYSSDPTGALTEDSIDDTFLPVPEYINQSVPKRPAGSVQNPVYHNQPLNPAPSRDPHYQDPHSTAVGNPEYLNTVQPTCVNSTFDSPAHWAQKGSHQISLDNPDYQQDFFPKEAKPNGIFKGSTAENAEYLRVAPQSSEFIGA

[8] = molecular target: Follistatin-related protein 3 (Homo sapiens) (UniProt O95633); assay: compounds binding follistatin-related protein 3 – biochemical, small-molecule microarray, 635 nm fluorescence, primary screen (AID 1105); conditions: FSTL3 binding, higher = more signal;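 further: score merges emission near 667 nm and signal to noise per printed spot across three slides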
Chain of Follistatin-related protein 3 (Homo sapiens) (O95633 whole entry, looked up): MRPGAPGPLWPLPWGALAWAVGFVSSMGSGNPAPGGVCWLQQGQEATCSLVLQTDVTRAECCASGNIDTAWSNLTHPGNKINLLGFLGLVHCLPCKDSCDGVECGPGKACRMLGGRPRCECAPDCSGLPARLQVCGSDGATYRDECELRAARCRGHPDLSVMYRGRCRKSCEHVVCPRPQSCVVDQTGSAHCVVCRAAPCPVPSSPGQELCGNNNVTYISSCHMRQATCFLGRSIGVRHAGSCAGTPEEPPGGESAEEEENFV

[9] = molecular target: Dickkopf-related protein 1 (Homo sapiens) (UniProt O94907); assay: small molecules binding DKK1 protein – biochemical, small-molecule microarray, 635 nm fluorescence scan, primary screen (AID 1106); conditions: higher = more signal;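 further: score merges emission near 667 nm with signal to noise over three replicate slides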
Chain of Dickkopf-related protein 1 (Homo sapiens) (O94907 whole entry, looked up): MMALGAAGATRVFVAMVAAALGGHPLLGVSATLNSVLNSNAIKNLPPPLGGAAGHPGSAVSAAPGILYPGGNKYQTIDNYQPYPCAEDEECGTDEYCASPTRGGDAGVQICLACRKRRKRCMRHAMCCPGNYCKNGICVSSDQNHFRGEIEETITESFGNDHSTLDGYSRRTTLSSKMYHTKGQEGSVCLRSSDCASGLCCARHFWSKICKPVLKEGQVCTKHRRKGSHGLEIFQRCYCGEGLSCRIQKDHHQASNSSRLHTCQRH

[10] = tested on: Inhibin beta A chain (activin A); assay: small molecules binding activin A – biochemical, small-molecule microarray, 635 nm fluorescence scan, primary screen (AID 1107); conditions: INHBA, higher = more signal;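 further: mouse activin A protein probed at 4.33 µg/mL on printed slides; score merges bound-protein fluorescence near 667 nm with spot signal-to-noise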
[11] = tested on: Human papillomavirus type 1a protein E7 (residues 44-93); assay: small molecules binding HPV E7 44-93 – biochemical, small-molecule microarray, residues 44-93, 635 nm fluorescence, primary screen (AID 1108); conditions: fluorescence 635 nm, higher = more signal;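 further: E7 fragment applied at 1 µg/mL in TBST for 1 h at 4 C; score combines spot fluorescence with its signal to noise ratio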
[12] = hepatitis C replication reporter changes, two-sided – Huh7 cells, luciferase reporter, HCV replication inhibitor project, primary screen (AID 1109); conditions: Huh7 HCV replicon luciferase reporter, 48 h; higher = more signal;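 further: huh7 hepatoma cells harbouring a luciferase neomycin HCV replicon reporter; luciferase luminescence as measure of HCV replicon replication; test concentration not given here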
[13] = molecular target: Left-right determination factor 2 (Homo sapiens) (UniProt O00292); assay: small molecules binding LEFTY2 protein – biochemical, small-molecule microarray, 635 nm fluorescence scan, primary screen (AID 1110); conditions: higher = more signal
Chain of Left-right determination factor 2 (Homo sapiens) (O00292 whole entry, looked up): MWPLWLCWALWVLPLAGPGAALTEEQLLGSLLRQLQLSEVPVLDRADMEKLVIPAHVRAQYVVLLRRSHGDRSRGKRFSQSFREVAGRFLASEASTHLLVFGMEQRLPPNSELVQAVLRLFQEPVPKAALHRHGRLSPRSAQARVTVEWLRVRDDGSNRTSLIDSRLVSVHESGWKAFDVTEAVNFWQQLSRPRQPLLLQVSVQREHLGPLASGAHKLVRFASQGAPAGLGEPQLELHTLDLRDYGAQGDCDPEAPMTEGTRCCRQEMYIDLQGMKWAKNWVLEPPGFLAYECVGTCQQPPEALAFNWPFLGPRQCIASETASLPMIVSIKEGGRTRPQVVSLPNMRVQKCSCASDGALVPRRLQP

[14] = molecular target: Calmodulin-1 (Homo sapiens) (UniProt P0DP23); assay: small molecules binding calmodulin-1 with EGTA – biochemical, small-molecule microarray, Cy5-labelled CALM1, profiling panel (AID 1111); conditions: Cy5-CALM1 binding fluorescence, higher = more signal;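 further: labelled calmodulin applied in Tris saline Tween buffer holding calcium plus EGTA and DTT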
[15] = molecular target: Calmodulin-1 (Homo sapiens) (UniProt P0DP23); assay: small molecules binding Ca-loaded calmodulin-1 – biochemical, small-molecule microarray, Cy5-labelled CALM1, plus calcium, artefact control for SMM control-protein annotation, profiling panel (AID 1112); conditions: Cy5-CALM1 binding fluorescence, higher = more signal;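 further: score merges spot fluorescence with signal to noise from triplicate slides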
[16] = probe aWnt5a binding to arrayed compounds – biochemical, biotinylated probe, 635/667 nm fluorescence, primary screen (AID 1113); conditions: small-molecule microarray, higher = more signal;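 further: score merges 667 nm fluorescence intensity with signal-to-noise per printed feature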
[17] = probe aShh binding to arrayed compounds – biochemical, biotinylated probe, 635/667 nm fluorescence, primary screen (AID 1114); conditions: small-molecule microarray, higher = more signal;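 further: probe is biotin-labelled aShh protein from a stem cell growth factor screen; measures binding of labelled protein to compounds printed on the slide; score merges feature fluorescence at 667 nm with signal-to-noise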
[18] = probe aNog binding to arrayed compounds – biochemical, biotinylated probe, 635/667 nm fluorescence, primary screen (AID 1115); conditions: small-molecule microarray, higher = more signal;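 further: probe is biotinylated aNog protein used at 0.15 µg/mL for 1 h at 4 C; z-score combines 667 nm fluorescence of each spot with its signal to noise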
[19] = molecular target: Torsin-1A-interacting protein 1 (Homo sapiens) (UniProt Q5JTV8); assay: compound microarray binding of lysate hLAP1 – cell lysate, small-molecule microarray, COS7 lysate, 635/667 nm fluorescence, primary screen (AID 1116); conditions: 635 nm fluorescence, higher = more signal
Chain of Torsin-1A-interacting protein 1 (Homo sapiens) (Q5JTV8 whole entry, looked up): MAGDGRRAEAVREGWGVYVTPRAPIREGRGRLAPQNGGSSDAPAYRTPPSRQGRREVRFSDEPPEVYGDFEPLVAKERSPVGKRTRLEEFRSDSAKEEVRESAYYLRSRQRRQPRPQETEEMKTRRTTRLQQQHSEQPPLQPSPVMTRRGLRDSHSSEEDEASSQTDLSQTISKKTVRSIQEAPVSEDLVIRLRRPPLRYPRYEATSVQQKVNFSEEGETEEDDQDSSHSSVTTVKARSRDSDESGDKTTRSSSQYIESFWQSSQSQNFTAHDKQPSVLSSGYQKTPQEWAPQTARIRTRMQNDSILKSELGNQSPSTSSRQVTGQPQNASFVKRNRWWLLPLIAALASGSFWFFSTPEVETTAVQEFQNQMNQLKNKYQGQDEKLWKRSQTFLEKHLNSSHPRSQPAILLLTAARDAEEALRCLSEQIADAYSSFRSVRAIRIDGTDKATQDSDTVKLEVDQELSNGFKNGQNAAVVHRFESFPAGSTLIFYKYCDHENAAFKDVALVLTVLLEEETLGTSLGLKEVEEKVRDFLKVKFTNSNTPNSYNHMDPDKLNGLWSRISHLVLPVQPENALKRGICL

[20] = molecular target: Alpha-bungarotoxin (Bungarus multicinctus) (UniProt P60615); assay: compounds binding labelled alpha-BTX control protein – biochemical, small-molecule microarray, Alexa647 label, 635/667 nm fluorescence, artefact control for SMM control protein annotation, profiling panel (AID 1117); conditions: alpha-BTX-A647 binding fluorescence, higher = more signal
Chain of Alpha-bungarotoxin (Bungarus multicinctus) (P60615 whole entry, looked up): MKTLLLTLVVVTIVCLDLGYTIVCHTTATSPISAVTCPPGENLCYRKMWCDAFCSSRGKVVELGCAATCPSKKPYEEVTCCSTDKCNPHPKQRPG

Row | Compound | composite z-score [1] | composite z-score [2] | composite z-score [3] | z-score [4] | composite z-score [5] | composite z-score [6] | composite z-score [7] | composite z-score [8] | composite z-score [9] | composite z-score [10] | composite z-score [11] | z-score [12] | composite z-score [13] | composite z-score [14] | composite z-score [15] | composite z-score [16] | composite z-score [17] | composite z-score [18] | composite z-score [19] | composite z-score [20]
1 | OCCCC1=CC(c2cccs2)N(Cc2cc3c(cc2Br)OCO3)CC1 (stereo not given) | 0.725 | -0.16 | 0.197 | -0.252 (inactive) | 0.21 | -0.0247 | -0.275 | -0.0688 | 0.211 | 1.01 | 0.172 | -0.807 | -0.0241 | 0.0466 | -0.16 | -0.137 | -0.0011 | -0.105 | 0.26 | 1.36
2 | Oc1ccc2cc[n+](Cc3sc4ccccc4c3Cl)cc2c1 | 0.23 | 0.0518 | 0.799 | -1.74 (inactive) | 0.469 | -0.402 | -0.0568 | 0.618 | 0.481 | 1.28 | -0.317 | 0.514 | 0.0344 | -0.481 | -0.683 | -0.124 | 0.318 | -0.29 | 1.22 | 1.02
3 | NC(=O)[C@@H]1[C@H]2C(=O)O[C@H](c3ccccc3)[C@H](c3ccccc3)N2[C@H](c2ccc(O)cc2)[C@@]12C(=O)Nc1ccccc12 | 0.0555 | -0.109 | 0.798 | -0.936 (inactive) | -0.433 | -1.04 | -0.49 | -1.06 | -1.91 | -0.638 | 0.812 | -1.1 | -2.27 | -0.395 | -0.127 | -0.127 | -0.0553 | 0.264 | -1.02 | -0.674
4 | CN1C(=O)C2C=CC(C(O)C3CC=CCC3)N(N(c3ccccc3)c3ccccc3)C2C1=O (stereo not given) | 0.206 | 0.244 | 0.944 | 0.773 (inactive) | -0.291 | -1.64 | 0.664 | 0.184 | 0.175 | 1.87 | -1.02 | -0.155 | 0.411 | -0.549 | -0.75 | 0.027 | -0.0322 | -0.0446 | 0.533 | 0.141
5 | O=C(NCCN1CCOCC1)C1N=C(c2ccc(OCCCO)cc2)N(c2ccccc2)O1 (stereo not given) | 0.439 | 0.273 | 0.766 | -0.764 (inactive) | 1.56 | 1.08 | 0.837 | 0.751 | 0.915 | 0.145 | 0.694 | 0.289 | 1.08 | 0.745 | -0.177 | 0.139 | -0.0457 | 0.05 | 1.68 | 1.55
6 | COCCOC(=O)N1C(=O)[C@@]2(c3ccccc31)[C@H](C(=O)N1CCc3cc(OC)c(OC)cc3C1)[C@H]1C(=O)O[C@H](c3ccccc3)[C@H](c3ccccc3)N1[C@@H]2c1ccc(OCCO)cc1 | 1.33 | 0.232 | 0.395 | -1.27 (inactive) | 1.15 | 1.01 | 0.565 | 0.473 | 0.235 | 0.0475 | 1.02 | -1.39 | 0.295 | 1.28 | 0.366 | -0.147 | -0.0863 | 0.495 | 1.05 | 0.663
7 | COC(=O)[C@@]1(CCC(=O)OC(C)(C)C)N=C(c2ccc(OCCCO)cc2)O[C@H]1c1ccccc1N=[N+]=[N-] | 1.13 | 0.255 | 0.662 | 2.6 (inactive) | -0.113 | -0.0727 | -0.336 | 0.542 | 0.0186 | 0.431 | 0.799 | -1.85 | -0.0736 | 1.17 | 0.356 | 0.0101 | 0.178 | -0.193 | 1.06 | 0.654
8 | COc1ccc(C#Cc2ccc3c(c2)[C@]2(C(=O)N3)[C@H](c3ccccc3OCCO)N3[C@H](c4ccccc4)[C@H](c4ccccc4)OC(=O)[C@H]3[C@@H]2C(=O)Nc2nc3ccccc3s2)cc1 | 1.64 | -0.0008 | -0.197 | -1.11 (inactive) | 1.09 | 1.31 | 0.589 | 1.27 | 0.62 | 0.322 | 1.35 | -2.83 | 0.464 | 0.844 | -0.104 | -0.128 | -0.0556 | 1.76 | 0.307 | 1.62
9 | CN(C)CCCCCCNC(=O)[C@H]1C[C@H]2C(=O)N[C@@H](CCCCN)C(=O)N2[C@H]1c1cccc(OCCO)c1 | 1.99 | 3.01 | 1.72 | -0.361 (inactive) | 1.43 | 1.48 | 1.63 | 1.65 | 2.49 | 1.43 | 1.56 | 0.386 | 1.71 | 1.99 | 1.16 | 1.06 | 2.92 | 3.26 | 4.54 | 2.52
10 | CCCCCCc1nc(-c2ccc(OC)nc2)cc2c1[Si](C(C)C)(C(C)C)O[C@H]2c1ccccc1 | 1.33 | -0.0653 | -0.459 | -0.0107 (inactive) | 0.289 | -0.0539 | 0.31 | 0.633 | 0.117 | 0.318 | -0.103 | -0.657 | 0.28 | -0.0918 | 0.176 | -0.176 | 0.108 | -0.234 | -0.476 | 0.0237
11 | COC(=O)c1c(CC[C@@H](CO)NC(=O)NCCn2cc(C3(O)CCCC3)nn2)oc(C(C)=O)c1C(=O)OC | 0.546 | -0.147 | -0.26 | -0.152 (inactive) | -0.0339 | -0.0275 | 0.218 | -0.234 | 0.0587 | 0.129 | -0.0133 | -0.674 | -0.0138 | -0.19 | -0.732 | -0.169 | -0.195 | -0.158 | 0.331 | 0.139
